MEKK2mut PB1 HTS: MEK5 binding signal on mutant MEKK2 PB1, primary screen, biochemical, multiplex bead flow cytometry, Alexa488-MEK5. Alexa488-MEK5 binding to MEKK2 mutant. percent response, % at 10 µM. hit rate 0.35% among 290,000; in the data active means percent response above about 24%, passing the limit was not always enough
CRFR2-BP ag: agonists of CRF-BP/CRF-R2 complex, primary screen, cell-based, HEK293, calcium dye fluorescence, uHTS | AID 588473, 2011 | CRF-binding protein / CRF receptor 2 complex (human) | calcium dye fluorescence (FLIPR); percent of saturating CRF peptide response | activation, % at 13.2 µM | hit rate 0.46% among 350,000;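 active means activation of at least 50%, plus an integration ratio under a set limit after plate pattern correction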;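 further: plate controls were neutral control wells without compound for no effect and CRF at EC100 for full effect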
MEKK3 PB1 HTS: modulators of MEKK3-MEK5 PB1 binding, primary screen, biochemical, wildtype MEKK3, multiplex bead flow cytometry, Alexa488-MEK5; bead-based flow cytometry, Alexa488-MEK5 binding to MEKK3; actives lie on both sides; 0 = blocked by unlabeled MEK5, 100 = vehicle; binding response (% of control), % at 10 µM; hit rate 1.4% among 290,000; AID 1529, 2009;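 active means binding response more than 3 SD above or below the average of its plate-row segment, actives on both sides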;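 further: Alexa488 bead fluorescence after subtracting the streptavidin-only scavenger bead signal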
ABCB6 inh MLPCN: ABCB6 transporter inhibitors, primary screen, K562-ABCB6 cells, flow cytometry, MLPCN library. AID 602162, 2011. hit rate 0.19% among 360,000. fluorescence ratio to DMSO, % at 10 µM. K562-ABCB6 porphyrin accumulation, 1 h; stronger effect = lower value;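 active means fluorescence ratio to DMSO below 75%, the collection mean minus 3 SD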;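 further: signal is porphyrin accumulated inside mitochondria; 100% equals median channel fluorescence of DMSO control wells; lower ratio means ABCB6 inhibition with less porphyrin fluorescence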
Target sequence (Q9NP58 whole entry, looked up): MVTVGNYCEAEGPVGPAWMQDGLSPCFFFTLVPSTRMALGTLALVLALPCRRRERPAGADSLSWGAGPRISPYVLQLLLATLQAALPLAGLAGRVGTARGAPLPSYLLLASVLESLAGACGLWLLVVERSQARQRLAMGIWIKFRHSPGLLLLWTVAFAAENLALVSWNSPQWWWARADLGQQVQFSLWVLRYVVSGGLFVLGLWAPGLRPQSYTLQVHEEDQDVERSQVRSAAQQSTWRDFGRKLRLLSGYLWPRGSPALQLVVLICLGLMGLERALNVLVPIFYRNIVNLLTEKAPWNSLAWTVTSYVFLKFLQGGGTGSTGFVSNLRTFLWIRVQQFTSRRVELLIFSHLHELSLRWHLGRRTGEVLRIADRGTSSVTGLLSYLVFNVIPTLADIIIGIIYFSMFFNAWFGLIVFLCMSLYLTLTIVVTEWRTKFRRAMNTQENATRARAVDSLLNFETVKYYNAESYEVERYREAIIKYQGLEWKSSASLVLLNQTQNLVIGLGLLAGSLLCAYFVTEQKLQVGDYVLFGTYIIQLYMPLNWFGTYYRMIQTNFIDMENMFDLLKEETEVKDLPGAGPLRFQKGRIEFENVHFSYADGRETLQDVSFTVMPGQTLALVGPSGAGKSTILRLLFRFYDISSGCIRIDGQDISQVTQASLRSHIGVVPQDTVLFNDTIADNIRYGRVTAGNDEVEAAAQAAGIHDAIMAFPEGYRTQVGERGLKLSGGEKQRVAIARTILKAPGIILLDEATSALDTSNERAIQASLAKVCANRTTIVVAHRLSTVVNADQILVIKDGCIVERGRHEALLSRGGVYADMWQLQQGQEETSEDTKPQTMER
MEKK2 WT-MEK5: modulators of MEK5 binding to wildtype MEKK2, primary screen, biochemical, multiplex bead flow cytometry, Alexa488-MEK5. Mitogen-activated protein kinase kinase kinase 2 (Homo sapiens), Q9Y2U5. binding response (% of control), % at 10 µM. Alexa488-MEK5 binding to MEKK2 WT; actives lie on both sides. hit rate 1.1% among 290,000; in the data active means binding response below about 67% or above about 130%
CRFR2-BP antag: antagonists of CRF-BP/CRF-R2 complex, primary screen, cell-based, HEK293, calcium dye fluorescence, uHTS | CRF-induced calcium fluorescence | inhibition, % at 11.8 µM | hit rate 0.59% among 350,000 | AID 588475, 2011;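 active means inhibition of the ligand-induced calcium signal above about 50% at the single tested concentration, limit read from the data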
MEKK2wt confirm: modulators of MEK5 binding to wildtype MEKK2, confirmation, biochemical, single concentration, multiplex bead flow cytometry. binding response (% of control), % at 10 µM. hit rate 2.4% among 5,900. Alexa488-MEK5 binding to MEKK2 WT; actives lie on both sides. shares compounds with MEKK3 PB1 HTS; in the data active means binding response below about 16% or above about 210%; inactive means in between
MEKK2mut-MEK5: mutant MEKK2 PB1-MEK5 binding signal retest – biochemical, single concentration, multiplex bead flow cytometry, confirmation; AID 1893, 2009; hit rate 2% among 5,900; percent response, % at 10 µM; Alexa488-MEK5 binding to MEKK2 mutant; shares compounds with MEKK3 PB1 HTS; in the data active means percent response mostly above about 71%, no sharp cut-off; inactive means mostly below about 38%;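 further: higher means compound restores mutant binding toward wildtype level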
MEKK3-MEK5 inh: MEKK3 wild-type PB1 binding to MEK5, inhibitors, confirmation, biochemical, bead multiplex flow cytometry, single concentration, wildtype; shares compounds with MEKK3 PB1 HTS; Alexa488-MEK5 binding to MEKK3; stronger effect = lower value; binding response (% of control), % at 10 µM; hit rate 1.8% among 5,900;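 active means binding response below 72% of control, or above a set upper limit, though filed actives all read lower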;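 further: 100% = DMSO only wells and 0% = binding blocked by excess unlabeled MEK5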
The depositor's hits bear a star; . = no result shown; [ ] = another dose, or the depositor's remark. Sampled rows, rich in hits. Any-hit rate of the full collection: about 2.9%.

SMILES | MEKK2mut PB1 HTS | CRFR2-BP ag | MEKK3 PB1 HTS | ABCB6 inh MLPCN | MEKK2 WT-MEK5 | CRFR2-BP antag | MEKK2wt confirm | MEKK2mut-MEK5 | MEKK3-MEK5 inh
C/C=C/c1ccc(OCCOCCNCc2ccccc2)c(OC)c1 | 24* | 3 | 113 | 103 | 195* | 2 | 156 | 31 | 108
CN(C)S(=O)(=O)c1cccc(NC(=O)CN2C(=O)NC(Cc3ccccc3)C2=O)c1 (stereo not given) | . | 0 | . | 99 | . | -2 | . | . | .
CCN(CC)C(=O)Nc1ccc(Br)cc1 | 3 | -1 | 100 | 108 | 103 | 5 | . | . | .
Cc1ccc2nccc(C(=O)N3CCCC(N4CCN(c5ccc(F)cc5)CC4)C3)c2c1 (stereo not given) | 2 | -3 | 101 | 99 | 102 | 6 | . | . | .
CC12CC(c3ccccc3O1)C(C(=O)NCc1ccccc1)C(=O)N2 (stereo not given) | -6 | -1 | 81*[inhibitor] | 95 | 87 | -13 | 82 | -10 | 87
CC(=O)N1CCN(C(=S)c2cccc([N+](=O)[O-])c2)CC1 | 0 | 0 | 132* | 93 | 109 | 3 | 45 | -14 | 72
CCN(C(=O)COC(=O)CNS(=O)(=O)c1ccc(SC)c([N+](=O)[O-])c1)C1CCCCC1 | . | -1 | . | 95 | . | 3 | . | . | .
CCCCOc1ccc(N(CC(=O)NCC2CCCO2)C(=O)CCC(=O)Nc2nccs2)cc1 (stereo not given) | 3 | 20 | 105 | 99 | 96 | -40 | . | . | .
CC(=O)N1N=C(c2cccs2)CC1c1cccs1 (stereo not given) | 1 | -2 | 101 | 93 | 98 | -7 | . | . | .
N#Cc1ccsc1NC(=O)CN1CCCCCC1 | 2 | 0 | 100 | 90 | 100 | 2 | . | . | .
CCN1CCc2nc(NC(=O)Cc3ccc4c(c3)OCCO4)sc2C1 | 9 | 1 | 98 | 102 | 140* | 10 | 163 | 46 | 111
CCOC(=O)CCC(=O)NCc1ccc2c(c1)cc(C)n2C | -4 | 3 | 74*[inhibitor] | 100 | 77 | -4 | 98 | 2 | 98
COc1ccc(C[C@H]2CN3C(=NC[C@@H]3C(C)C)N2CCNC(=O)CCC2CCCCC2)cc1 | 21 | 0 | 103 | 93 | 130 | -9 | . | . | .
COc1ccc(C2CC(=O)OC3=C2C(=O)CC(C)(C)C3)c(OC)c1 (stereo not given) | -2 | 5 | 69*[inhibitor] | 98 | 80 | -17 | 93 | 1 | 96
CCOC(=O)c1c(NC(=O)CCC(=O)N2CCOCC2)sc2c1CC(C)(C)OC2 | -1 | 1 | 79*[inhibitor] | 96 | 85 | 9 | 100 | 6 | 101
COc1ccc(NC(=O)Nc2cccc3c2O[C@@H](CN(C)CC2CCCCC2)[C@@H](C)CN([C@H](C)CO)C3=O)cc1 | . | -1 | . | 93 | . | -4 | . | . | .
COC(=O)CSC1=C(C#N)C(c2ccccc2)CC(=O)N1 (stereo not given) | -27 | 2 | 2.0*[inhibitor] | 101 | -2.0*[inhibitor] | -24 | 97 | -3 | 98
Cc1ccc(NC(=O)NCC2CCN(Cc3cccc(Cl)c3)CC2)cc1Cl | 36 | -1 | 109 | 104 | 182* | -16 | 167 | 47 | 109
CN1CCN(C2=Cc3cc(Cl)ccc3Sc3cc(F)ccc32)CC1 | 53* | 3 | 83 | 96 | 202* | -30 | 164 | 26 | 103
Cn1cccc1CC(=O)NNC(=O)Nc1cccc(Cl)c1 | -1 | -1 | 129* | 104 | 105 | -4 | 106 | 5 | 104
CCC(=O)N(Cc1cc2ccccc2[nH]c1=O)c1ccccc1OC | 0 | 0 | 101 | 100 | 101 | -2 | . | . | .
O=C(NCCCN1CCOCC1)c1cc2c([nH]c3ccccc32)c(-c2cccc(Br)c2)n1 | 31* | -1 | 112 | 97 | 161* | -9 | 177 | 36 | 110
CC(C)(C)n1cnc2cc(NCc3ccc(Br)cc3)ccc21 | 20 | -1 | 112 | 92 | 137* | -30 | 145 | 35 | 105

Assay outcomes (PubChem)
